According to PubChem BioAssay (Tox21):
Records with an inconclusive call do not appear. Activity calls are given as the source filed them. Unless noted, calls follow the shape of the dose curve; as a rule, active = well fitted curve in the direction sought with a large enough effect in the repeat runs; inconclusive = weak or mixed curves; inactive = no such curve, though single readings can be large; an effect the other way counts as inactive or inconclusive.

Columns and labels:
[1] = tested on: thyroid hormone receptor (rat, GH3 cells); assay: qHTS assay to identify small molecule agonists of the thyroid receptor (TR) signaling pathway (AID 743066; calls by dose curve)
[2] = qHTS assay to identify small molecule antagonists of the estrogen receptor alpha (ER-alpha) signaling pathway - cell viability counter screen (AID 743074; calls by dose curve;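 also: HEK293 cells carrying ER-alpha-UAS-bla reporter stimulated with 17beta-estradiol; nearly all actives have a fitted effect of over 45% in size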)
[3] = qHTS assay to identify small molecule antagonists of the estrogen receptor alpha (ER-alpha) signaling pathway using the BG1 cell line - cell viability counter screen (AID 743081);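 also: compound given together with 17beta-estradiol as the ER stimulus; series mostly up to about 70 µM; nearly all actives have a fitted effect of over 45% in size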
Aromatase (Homo sapiens) = Aromatase (Homo sapiens) (UniProt P11511); assay: qHTS assay to identify aromatase inhibitors (AID 743083); also: series mostly up to about 70 µM; nearly all actives have a fitted effect of over 55% in size
Chain of Aromatase (Homo sapiens) (P11511 whole entry, looked up): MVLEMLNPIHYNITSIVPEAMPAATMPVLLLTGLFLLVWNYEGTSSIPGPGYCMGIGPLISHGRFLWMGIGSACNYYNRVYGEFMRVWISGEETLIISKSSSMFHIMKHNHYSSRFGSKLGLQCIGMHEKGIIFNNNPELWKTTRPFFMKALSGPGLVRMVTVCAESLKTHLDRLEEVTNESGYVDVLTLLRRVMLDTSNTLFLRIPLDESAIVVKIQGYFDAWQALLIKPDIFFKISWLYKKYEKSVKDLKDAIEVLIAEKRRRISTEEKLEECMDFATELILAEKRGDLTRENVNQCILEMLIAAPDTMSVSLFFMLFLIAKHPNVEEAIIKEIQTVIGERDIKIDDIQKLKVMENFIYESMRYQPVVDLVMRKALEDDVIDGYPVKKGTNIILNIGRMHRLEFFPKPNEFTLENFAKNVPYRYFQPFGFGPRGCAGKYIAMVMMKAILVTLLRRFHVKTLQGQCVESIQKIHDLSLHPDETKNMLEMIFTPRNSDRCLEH

[4] = qHTS assay to identify aromatase inhibitors - cell viability counter screen (AID 743084);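 also: cells stimulated with testosterone during compound exposure; nearly all actives have a fitted effect of over 55% in size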
[5] = molecular target: Aryl hydrocarbon receptor (Homo sapiens) (UniProt P35869); assay: qHTS assay to identify small molecule that activate the aryl hydrocarbon receptor (AhR) signaling pathway (AID 743085); also: nearly all actives have a fitted effect of over 15% in size; also: potency is read from the fitted curve at half-maximal effect;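 as to activation: HG2L7.5c1 human HepG2 liver cells with stably integrated DRE-driven firefly reporter; series mostly up to about 70 µM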
Chain of Aryl hydrocarbon receptor (Homo sapiens) (P35869 whole entry, looked up): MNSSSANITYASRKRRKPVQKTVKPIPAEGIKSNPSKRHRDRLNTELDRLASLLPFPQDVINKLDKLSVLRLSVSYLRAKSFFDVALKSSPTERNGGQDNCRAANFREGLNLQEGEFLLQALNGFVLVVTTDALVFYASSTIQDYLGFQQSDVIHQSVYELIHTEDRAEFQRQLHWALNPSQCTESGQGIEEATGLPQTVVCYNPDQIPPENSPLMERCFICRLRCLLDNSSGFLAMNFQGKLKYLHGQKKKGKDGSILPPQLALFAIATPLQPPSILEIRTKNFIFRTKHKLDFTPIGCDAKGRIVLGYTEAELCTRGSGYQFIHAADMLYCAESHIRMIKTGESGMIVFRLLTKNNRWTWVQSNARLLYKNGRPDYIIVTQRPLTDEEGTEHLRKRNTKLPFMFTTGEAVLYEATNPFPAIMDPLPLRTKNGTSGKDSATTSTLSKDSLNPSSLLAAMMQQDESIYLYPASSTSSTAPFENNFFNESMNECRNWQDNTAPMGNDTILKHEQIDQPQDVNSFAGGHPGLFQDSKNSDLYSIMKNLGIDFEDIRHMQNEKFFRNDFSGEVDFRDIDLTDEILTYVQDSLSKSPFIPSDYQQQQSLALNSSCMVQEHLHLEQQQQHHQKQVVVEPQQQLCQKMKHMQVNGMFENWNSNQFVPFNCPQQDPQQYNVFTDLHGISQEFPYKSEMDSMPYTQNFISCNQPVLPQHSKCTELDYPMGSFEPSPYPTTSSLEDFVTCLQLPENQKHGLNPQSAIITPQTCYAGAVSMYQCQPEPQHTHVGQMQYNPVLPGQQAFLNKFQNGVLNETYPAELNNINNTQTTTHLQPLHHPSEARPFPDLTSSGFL
Procedure, shortened: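 HepG2 cells (HG2L7.5c1) stably carrying a firefly luciferase reporter driven by 20 dioxin responsive elements were exposed to compound for 24 h at 37C after a 5 h settling period; luminescence rise (ONE-Glo) indicated activation.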

[6] = qHTS assay to identify small molecule that activate the aryl hydrocarbon receptor (AhR) signaling pathway - cell viability counter screen (AID 743086);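 also: HepG2 liver cells carrying the AhR DRE luciferase reporter; series mostly up to about 70 µM; nearly all actives have a fitted effect of over 45% in size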
Procedure, shortened: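 Cytotoxicity counter screen: CellTiter-Fluor signal (30 min, 37 C) in 4000 HepG2 cells/well carrying the DRE-luciferase reporter, following 24 h compound exposure at 37 C.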

[7] = molecular target: Peroxisome proliferator-activated receptor gamma (Homo sapiens) (UniProt P37231); assay: qHTS assay to identify small molecule agonists of the peroxisome proliferator-activated receptor gamma (PPARg) signaling pathway (AID 743094; active = well fitted activation curve with a large enough effect in the signal ratio in the repeat runs, not every such curve was filed as active; the % refers to the signal ratio)
Chain of Peroxisome proliferator-activated receptor gamma (Homo sapiens) (P37231 whole entry, looked up): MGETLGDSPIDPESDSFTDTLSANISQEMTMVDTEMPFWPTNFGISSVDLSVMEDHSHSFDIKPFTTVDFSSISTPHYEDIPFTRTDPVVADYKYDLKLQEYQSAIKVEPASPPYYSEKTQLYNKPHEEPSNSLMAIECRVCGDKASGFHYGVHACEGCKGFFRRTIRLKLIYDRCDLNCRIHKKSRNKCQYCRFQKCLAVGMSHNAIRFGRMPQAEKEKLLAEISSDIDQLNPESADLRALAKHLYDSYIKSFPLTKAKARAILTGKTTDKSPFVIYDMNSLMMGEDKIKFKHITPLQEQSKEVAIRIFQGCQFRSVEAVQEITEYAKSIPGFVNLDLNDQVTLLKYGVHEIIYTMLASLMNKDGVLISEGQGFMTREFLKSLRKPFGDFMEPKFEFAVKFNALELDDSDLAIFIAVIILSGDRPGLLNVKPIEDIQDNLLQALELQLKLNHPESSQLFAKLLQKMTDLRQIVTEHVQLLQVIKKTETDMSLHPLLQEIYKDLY
Procedure, shortened: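 Cell-based bla reporter, HEK293H background, PPARg-driven UAS. Pre-incubation 5 h, 37C, 5% CO2. Compound 17 h, 37C. Substrate 1 h RT; fluorescence.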

[8] = molecular target: Peroxisome proliferator-activated receptor gamma (Homo sapiens) (UniProt P37231); assay: qHTS assay to identify small molecule antagonists of the peroxisome proliferator-activated receptor gamma (PPARg) signaling pathway (AID 743191; calls by dose curve; also: series mostly up to about 63 µM; nearly all actives have a fitted effect of over 30% in size)
Procedure, shortened: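 Beta-lactamase reporter under UAS control in HEK293H PPARg-bla cells; compound treatment 17 h at 37C. Read-out: fluorescence intensity after 1 h room-temperature incubation with LiveBLAzer B/G FRET substrate.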

[9] = qHTS assay to identify small molecule antagonists of the peroxisome proliferator-activated receptor gamma (PPARg) signaling pathway - cell viability counter screen (AID 743194); also: nearly all actives have a fitted effect of over 55% in size
Procedure, shortened: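 Viability was measured as CellTiter-Glo luminescence in GeneBLAzer PPARg UAS-bla HEK293H cells. These cells had been exposed 17 h at 37 C to compounds together with rosiglitazone at 50 nM final, with the beta-lactamase readout taken in the same wells.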

[10] = qHTS assay for small molecule agonists of the antioxidant response element (ARE) signaling pathway (AID 743202; active = well fitted activation curve with a large enough effect in the signal ratio in the repeat runs, not every such curve was filed as active; the % refers to the signal ratio; also: potency is read from the fitted curve at half-maximal effect)
Procedure, shortened: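 After 16 hours of compound treatment at 37 C, HepG2 cells with a stably integrated ARE-driven beta-lactamase reporter were loaded 2 hours at room temperature with LiveBLAzer B/G FRET substrate and fluorescence intensity measured.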

[11] = qHTS assay for small molecule agonists of the antioxidant response element (ARE) signaling pathway - cell viability counter screen (AID 743203; calls by dose curve; also: nearly all actives have a fitted effect of over 55% in size)
Procedure, shortened: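 Measured in the same wells as the beta-lactamase ARE reporter, this read-out is CellTiter-Glo luminescence from HepG2 ARE-bla cells given compounds for 16 hrs.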

[12] = qHTS assay for small molecule activators of the heat shock response signaling pathway - cell viability counter screen (AID 743209); also: nearly all actives have a fitted effect of over 50% in size
Procedure, shortened: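 Same-well multiplex: after 2.5 h room-temperature incubation with LiveBLAzer B/G substrate and fluorescence reading, CellTiter-Glo reagent was added to HSE-bla HeLa cells that had received compound for 5 h at 37 C; luminescence read after 30 min.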

[13] = qHTS assay for small molecule activators of the heat shock response signaling pathway (AID 743210; active = well fitted activation curve with a large enough effect in the signal ratio in the repeat runs, with a control signal flat, not every such curve was filed as active; the % refers to the signal ratio; also: series mostly up to about 63 µM)
Procedure, shortened: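 Compound exposure lasted 5 h at 37 C in HeLa cells carrying a heat-shock-element-driven beta-lactamase reporter. Read-out: fluorescence intensity after 2.5 h room-temperature loading with LiveBLAzer B/G FRET substrate.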

[14] = qHTS assay to identify small molecule agonists of the peroxisome proliferator-activated receptor delta (PPARd) signaling pathway - cell viability counter screen (AID 743211); also: nearly all actives have a fitted effect of over 55% in size
Procedure, shortened: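 PPARd-bla HEK293H cells (UAS-beta-lactamase reporter) were treated with compounds for 17 h at 37 C. Viability was then read in the same wells by CellTiter-Glo luminescence after 30 min at room temperature.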

[15] = molecular target: Peroxisome proliferator-activated receptor delta (Homo sapiens) (UniProt Q03181); assay: qHTS assay to identify small molecule agonists of the peroxisome proliferator-activated receptor delta (PPARd) signaling pathway (AID 743212; calls by dose curve)
Chain of Peroxisome proliferator-activated receptor delta (Homo sapiens) (Q03181 whole entry, looked up): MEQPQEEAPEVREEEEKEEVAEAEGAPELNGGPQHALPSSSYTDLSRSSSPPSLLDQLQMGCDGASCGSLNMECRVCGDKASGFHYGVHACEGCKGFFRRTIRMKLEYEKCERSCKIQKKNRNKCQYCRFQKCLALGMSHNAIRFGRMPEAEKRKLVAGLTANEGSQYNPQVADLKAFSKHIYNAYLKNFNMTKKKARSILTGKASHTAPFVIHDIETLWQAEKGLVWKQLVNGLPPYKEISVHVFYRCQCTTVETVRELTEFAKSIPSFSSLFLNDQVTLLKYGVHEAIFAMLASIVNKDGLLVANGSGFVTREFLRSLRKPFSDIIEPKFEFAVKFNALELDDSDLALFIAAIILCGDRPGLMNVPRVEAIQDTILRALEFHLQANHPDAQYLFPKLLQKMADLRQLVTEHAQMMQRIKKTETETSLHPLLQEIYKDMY
Procedure, shortened: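 Beta-lactamase reporter readout: a ratiometric FRET signal from the LiveBLAzer substrate after 2 h at room temperature. Compound exposure at 37 °C in PPARδ-bla HEK293H cells driven by an upstream activator sequence.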

[16] = molecular target: Estrogen receptor (Homo sapiens) (UniProt P03372); assay: qHTS assay to identify small molecule agonists of the estrogen receptor alpha (ER-alpha) signaling pathway (AID 743075; calls by dose curve;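 also: HEK293 GripTite cells with ER-alpha and UAS-driven beta-lactamase reporter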)
Chain of Estrogen receptor (Homo sapiens) (P03372 whole entry, looked up): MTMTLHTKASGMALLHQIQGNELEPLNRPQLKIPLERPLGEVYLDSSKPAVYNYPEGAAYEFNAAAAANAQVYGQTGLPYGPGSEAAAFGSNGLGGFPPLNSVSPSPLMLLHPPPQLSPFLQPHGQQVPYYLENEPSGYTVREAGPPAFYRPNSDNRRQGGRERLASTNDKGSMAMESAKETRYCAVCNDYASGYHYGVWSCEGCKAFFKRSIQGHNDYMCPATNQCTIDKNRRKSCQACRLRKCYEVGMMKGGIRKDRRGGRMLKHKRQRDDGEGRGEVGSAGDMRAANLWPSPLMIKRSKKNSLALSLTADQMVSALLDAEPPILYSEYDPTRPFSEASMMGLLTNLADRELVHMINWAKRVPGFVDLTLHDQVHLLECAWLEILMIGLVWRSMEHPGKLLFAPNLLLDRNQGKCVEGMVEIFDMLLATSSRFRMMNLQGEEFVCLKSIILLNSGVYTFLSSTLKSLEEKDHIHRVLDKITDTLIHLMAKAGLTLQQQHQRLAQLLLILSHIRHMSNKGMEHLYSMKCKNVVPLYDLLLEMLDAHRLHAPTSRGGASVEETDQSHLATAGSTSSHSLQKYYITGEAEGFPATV

Measured: Potency

Cc1c(Cl)cccc1[N+](=O)[O-]
not listed: [16]
inactive: all other assays above

O=C(O)c1ccccc1[N+](=O)[O-]
not listed: [10] | [16]
inactive: all other assays above

C=C[Si]1(C)O[Si](C)(C=C)O[Si](C)(C=C)O[Si](C)(C=C)O1 (stereo not drawn)
not listed: [6] | [12] | [13] | [16]
inactive: all other assays above

CCCCCCCCCCCCCCCCC(=O)O
not listed: [6] | [16]
inactive: all other assays above

CC(C)CCCCCCCOC(=O)c1ccc(C(=O)OCCCCCCCC(C)C)c(C(=O)OCCCCCCCC(C)C)c1
not listed: [6] | [13] | [16]
inactive: all other assays above

Cc1ccc(S(=O)(=O)NC(=O)NC2CCCC2)cc1
not listed: [9] | [16]
inactive: all other assays above

CC(=O)S[C@H](C(=O)N[C@H]1Cc2ccccc2[C@H]2CCC[C@@H](C(=O)O)N2C1=O)C(C)C
not listed: [7] | [8] | [9] | [15] | [16]
inactive: all other assays above

O=C(Nc1ccccc1)c1cc([N+](=O)[O-])ccc1Cl
active: [5] 54.5 µM | [10] 7.7 µM
not listed: [4] | [6] | [8] | [13]
inactive: all other assays above
